Source: PubChem BioAssay (Tox21)
Values without a mark were called inactive. Results filed as inconclusive are left out. Entries that show only a call come without a potency. The source made the active and inactive calls. Unless noted, the call rests on the fitted dose curve; in most records, active means well fitted curve in the direction sought with a large enough effect in the repeat runs; inconclusive means weak or mixed curves; inactive means no such curve, though single readings can be large; an effect the other way counts as inactive or inconclusive.

Key:
[1] = qHTS assay for small molecule agonists of the p53 signaling pathway (AID 651631; calls by dose curve; further: nearly all actives have a fitted effect of over 15% in size)
Outline: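 HCT-116 cells carrying a stable p53 response element–beta-lactamase reporter were plated, rested 5 h at 37 °C, then exposed to compound in DMSO for 16 h at 37 °C; reporter activity was read as FRET substrate fluorescence after 2 h at room temperature.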

[2] = qHTS assay for small molecules that induce genotoxicity in human embryonic kidney cells expressing luciferase-tagged ATAD5 (AID 651632); further: nearly all actives have a fitted effect of over 15% in size
Outline: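 A rise in luciferase signal from ATAD5-tagged HEK293T cells marks genetic stress. Cells were exposed to compounds for 16 hr at 37C, 5% CO2, then luciferase was quantified after a 30 min room-temperature incubation with Amplite.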

[3] = qHTS assay for small molecules that induce genotoxicity in human embryonic kidney cells expressing luciferase-tagged ATAD5 - cell viability (AID 651634; calls by dose curve; further: nearly all actives have a fitted effect of over 25% in size)
Outline: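 Cytotoxicity counter-readout: after 15.5 hr compound treatment at 37C, live-cell protease activity in ATAD5-luciferase HEK293T cells measured by CellTiter-Fluor fluorescence, 30 min development at 37C.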

[4] = qHTS assay to test for compound auto fluorescence at 590 nm (red) in HepG2 cells (AID 720674)
Outline: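 Intrinsic compound fluorescence in the red window (Ex/Em 540/590 nm) is measured in attached HepG2 cells exposed for 1 hr, DMSO vehicle as baseline, benchmarked to Rose Bengal sodium.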

[5] = qHTS assay to test for compound auto fluorescence at 535 nm (green) in HepG2 cells (AID 720675)
[6] = qHTS assay to test for compound auto fluorescence at 460 nm (blue) in HEK293 cells (AID 720678)
Outline: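 Blue read-out at excitation 405 nm and emission 460 nm follows overnight compound exposure of HEK293 cells at 37C in 5% CO2. Activity is given as auto fluorescence equivalency to triamterene.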

[7] = qHTS assay to test for compound auto fluorescence at 590 nm (red) in HEK293 cells (AID 720679)
Outline: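 Red channel, Ex/Em 540/590nm; signal expressed as equivalency to Rose Bengal sodium. HEK293, 2,000 cells/well, 10% dialyzed FBS; 23 nL compound pinned after 4-5 hr attachment; overnight 37C/5% CO2 before reading.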

[8] = qHTS assay to test for compound auto fluorescence at 535 nm (green) in HEK293 cells (AID 720680)
[9] = qHTS assay to test for compound auto fluorescence at 460 nm (blue) in HEK293 cell free culture (AID 720681)
Outline: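 Test compounds were pinned into cell-free culture medium (DMEM with 10% FBS) and fluorescence was read directly at Ex/Em 405/460 nm. Signals were expressed as fluorescence equivalents of triamterene, with DMSO vehicle as control.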

[10] = qHTS assay to test for compound auto fluorescence at 535 nm (green) in HEK293 cell free culture (AID 720682)
Outline: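 Read-out: 485/535 nm fluorescence intensity, calibrated against fluorescein. Medium only (DMEM + 10% FBS, no cells); test compound or DMSO vehicle added by pintool before plate reading.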

[11] = qHTS assay to test for compound auto fluorescence at 590 nm (red) in HEK293 cell free culture (AID 720683)
Outline: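 Tox21 10K library compounds were pinned into cell-free DMEM with 10% FBS and fluorescence was read at excitation 540 nm. Activity is expressed as Rose Bengal sodium equivalency.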

[12] = qHTS assay to test for compound auto fluorescence at 590 nm (red) in HepG2 cell free culture (AID 720684)
Outline: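 Ex 540 / Em 590 nm read of compound in cell-free MEM (10% FBS). Rose Bengal sodium reference.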

[13] = qHTS assay to test for compound auto fluorescence at 460 nm (blue) in HepG2 cell free culture (AID 720685)
Outline: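 Cell-free plates of MEM plus 10% FBS received 23 nL compound or DMSO vehicle; blue-channel (405/460 nm) intensity scored against triamterene as reference fluorophore.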

[14] = qHTS assay to test for compound auto fluorescence at 535 nm (green) in HepG2 cell free culture (AID 720686)
[15] = qHTS assay to test for compound auto fluorescence at 460 nm (blue) in HepG2 cells (AID 720687)
Outline: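 Cells (2,000/well in MEM with 10% FBS) attached overnight at 37 C, then were exposed to compound or DMSO for 1 hr at 37 C, 5% CO2. Fluorescence read at Ex/Em 405/460 nm, expressed as triamterene-equivalent signal.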

[16] = qHTS assay for small molecule agonists of the p53 signaling pathway - cell viability (AID 651633; calls by dose curve; further: series mostly up to about 83 µM; nearly all actives have a fitted effect of over 30% in size)
Outline: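 p53RE-bla cells, seeded at 4,000 per well and rested 5 h at 37 C/5% CO2, received compounds in DMSO for 16 h at 37 C. CellTiter-Glo was then added, and luminescence was read after 30 min at room temperature to gauge cytotoxicity.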

[17] = qHTS assay for small molecule disruptors of the mitochondrial membrane potential - cell viability (AID 720634; calls by dose curve;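 further: human HepG2 liver cancer cells; series mostly up to about 83 µM; nearly all actives have a fitted effect of over 20% in size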)
Outline: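 Cytotoxicity was quantified from ATP content by CellTiter-Glo luminescence in the same wells as the MMP dye read-out. HepG2 (2,000 cells/well) were plated overnight and exposed to compounds for 1 hr at 37 C.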

[18] = qHTS assay for small molecule disruptors of the mitochondrial membrane potential (AID 720635); further: potency means the concentration at half of the fitted maximal effect
Outline: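 HepG2 cells (2,000/well) attached overnight at 37C, then took compound for 1 hr at 37C, 5% CO2. Mito-MPS dye was added for 30 min; fluorescence was read at 490/535 nm (monomers) and 540/590 nm (aggregates).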

[19] = biological target: Glucocorticoid receptor (Homo sapiens) (UniProt P04150); test: qHTS assay to identify small molecule antagonists of the glucocorticoid receptor (GR) signaling pathway (AID 720692; active means well fitted inhibition curve with a large enough effect in the signal ratio in the repeat runs, not every such curve was filed as active; the % refers to the signal ratio)
Glucocorticoid receptor (Homo sapiens), sequence (P04150 whole entry, looked up): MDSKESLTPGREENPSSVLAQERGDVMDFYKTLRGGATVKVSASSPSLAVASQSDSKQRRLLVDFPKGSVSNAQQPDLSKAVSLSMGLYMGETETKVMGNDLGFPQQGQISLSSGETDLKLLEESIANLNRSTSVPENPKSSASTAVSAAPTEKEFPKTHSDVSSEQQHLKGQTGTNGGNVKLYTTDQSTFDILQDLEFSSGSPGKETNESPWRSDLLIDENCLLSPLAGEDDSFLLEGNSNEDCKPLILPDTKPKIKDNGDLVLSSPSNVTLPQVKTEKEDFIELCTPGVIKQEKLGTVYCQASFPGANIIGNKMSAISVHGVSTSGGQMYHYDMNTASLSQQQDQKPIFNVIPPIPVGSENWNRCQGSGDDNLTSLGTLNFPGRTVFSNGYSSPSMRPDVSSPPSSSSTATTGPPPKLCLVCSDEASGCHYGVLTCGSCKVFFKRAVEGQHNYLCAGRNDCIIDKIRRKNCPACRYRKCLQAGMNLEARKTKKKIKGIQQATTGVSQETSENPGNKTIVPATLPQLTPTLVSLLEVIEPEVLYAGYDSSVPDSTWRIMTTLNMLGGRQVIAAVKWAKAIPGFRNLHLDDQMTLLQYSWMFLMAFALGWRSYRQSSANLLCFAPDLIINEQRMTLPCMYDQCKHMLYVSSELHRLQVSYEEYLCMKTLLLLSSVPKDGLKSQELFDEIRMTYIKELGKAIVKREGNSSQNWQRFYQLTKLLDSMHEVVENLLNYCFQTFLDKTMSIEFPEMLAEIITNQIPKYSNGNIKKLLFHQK
Outline: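 Inhibition of dexamethasone-driven (5 nM final) beta-lactamase expression was measured in GRE-reporter HeLa cells over 18 h at 37C. Fluorescence was read after 2 h with the B/G FRET substrate at room temperature.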

[20] = biological target: Glucocorticoid receptor (Homo sapiens) (UniProt P04150); test: qHTS assay to identify small molecule agonists of the glucocorticoid receptor (GR) signaling pathway (AID 720691; active means well fitted activation curve with a large enough effect in the signal ratio in the repeat runs, not every such curve was filed as active; the % refers to the signal ratio)
Outline: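 Agonist-mode qHTS in HeLa cells stably expressing a glucocorticoid-response-element beta-lactamase reporter. Fluorescence intensity read with FRET substrate (2 h, room temperature) after 18 h compound treatment at 37 C.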

Structure (SMILES): C[C@]12CCC(=O)C=C1[C@@H]1C[C@@H]1[C@H]1[C@@H]3[C@@H]4C[C@@H]4[C@@]4(CCC(=O)O4)[C@@]3(C)CC[C@@H]12
- Potency [1]: inactive
- Potency [2]: inactive
- Potency [3]: inactive
- outcome [4]: inactive
- outcome [5]: inactive
- Potency [6]: inactive
- outcome [7]: inactive
- outcome [8]: inactive
- Potency [9]: inactive
- outcome [10]: inactive
- outcome [11]: inactive
- outcome [12]: inactive
- outcome [13]: inactive
- outcome [14]: inactive
- outcome [15]: inactive

Structure (SMILES): CC(=O)Nc1ccccc1O
- Potency [1]: inactive
- Potency [16]: inactive
- Potency [3]: inactive
- Potency [17]: inactive
- outcome [4]: inactive
- outcome [5]: inactive
- Potency [6]: inactive
- outcome [7]: inactive
- outcome [8]: inactive
- Potency [9]: inactive
- outcome [10]: inactive
- outcome [11]: inactive
- outcome [12]: inactive
- outcome [14]: inactive
- outcome [15]: inactive

Structure (SMILES): C=CC(C)(O)CC/C=C(/C)CCC=C(C)C (stereo unspecified)
- Potency [1]: inactive
- Potency [2]: inactive
- Potency [3]: inactive
- Potency [17]: inactive
- Potency [18]: inactive
- outcome [4]: inactive
- outcome [5]: inactive
- Potency [6]: inactive
- outcome [7]: inactive
- outcome [8]: inactive
- Potency [9]: inactive
- outcome [10]: inactive
- outcome [11]: inactive
- outcome [12]: inactive
- outcome [13]: inactive
- outcome [14]: inactive
- outcome [15]: inactive
- Potency [19]: inactive

Structure (SMILES): Cc1c(Nc2ncccc2C(=O)O)cccc1C(F)(F)F
- Potency [1]: inactive
- Potency [2]: inactive
- Potency [3]: inactive
- Potency [17]: inactive
- Potency [18]: 9.02 µM (active)
- fluorescence, relative to Rose Bengal [4]: 0.539% [at 18.6 µM]
- fluorescence, % of fluorescein control [5]: -0.0599% [at 18.6 µM]
- fluorescence, % of triamterene [6]: 0.0756% [at 18.6 µM]
- fluorescence, % of fluorescent control [7]: 0.0414% [at 18.6 µM]
- fluorescence, % of fluorescein [8]: 0.0171% [at 18.6 µM]
- fluorescence, % of fluorescent control [9]: -0.115% [at 18.6 µM]
- activity change [10]: 0.0935% [at 18.6 µM]
- fluorescence, % of fluorescent control [11]: -0.29% [at 18.6 µM]
- fluorescence, % of Rose Bengal [12]: 0.0144% [at 18.6 µM]
- fluorescence, % of fluorescent control [13]: 0.0612% [at 18.6 µM]
- fluorescence, % of fluorescein control [14]: -0.0657% [at 18.6 µM]
- fluorescence, % of fluorescent control [15]: 0.0693% [at 18.6 µM]

Structure (SMILES): Cc1c(N=C=O)cccc1N=C=O
- Potency [1]: inactive
- Potency [2]: inactive
- Potency [3]: inactive
- Potency [17]: inactive
- Potency [18]: inactive
- outcome [4]: inactive
- outcome [5]: inactive
- outcome [7]: inactive
- outcome [8]: inactive
- Potency [9]: inactive
- outcome [10]: inactive
- outcome [11]: inactive
- outcome [12]: inactive
- outcome [13]: inactive
- outcome [14]: inactive
- outcome [15]: inactive
- Potency [19]: inactive

Structure (SMILES): COc1cc(C)c(Cc2cnc(N)nc2N)cc1OC
- Potency [1]: inactive
- Potency [2]: inactive
- Potency [16]: inactive
- outcome [4]: inactive
- outcome [5]: inactive
- outcome [7]: inactive
- outcome [8]: inactive
- Potency [9]: inactive
- outcome [10]: inactive
- outcome [11]: inactive
- outcome [12]: inactive
- outcome [14]: inactive
- Potency [19]: inactive

Structure (SMILES): CCc1c(C)[nH]c2c1C(=O)C(CN1CCOCC1)CC2 (stereo unspecified)
- Potency [1]: inactive
- Potency [2]: inactive
- Potency [3]: inactive
- Potency [17]: inactive
- Potency [18]: inactive
- fluorescence, % of fluorescein control [5]: 0.0551% [at 18.6 µM]
- fluorescence, % of fluorescent control [7]: 0.192% [at 18.6 µM]
- fluorescence, % of fluorescein [8]: 0.152% [at 18.6 µM]
- fluorescence, % of fluorescent control [9]: 0.0226% [at 18.6 µM]
- activity change [10]: 0.141% [at 18.6 µM]
- fluorescence, % of fluorescent control [11]: 0.113% [at 18.6 µM]
- fluorescence, % of Rose Bengal [12]: -0.199% [at 18.6 µM]
- fluorescence, % of fluorescent control [13]: -0.0691% [at 18.6 µM]
- fluorescence, % of fluorescein control [14]: 0.0022% [at 18.6 µM]
- fluorescence, % of fluorescent control [15]: 0.0012% [at 18.6 µM]

Structure (SMILES): CCc1ccc(C(=O)C(C)CN2CCCCC2)cc1 (stereo unspecified)
- Potency [1]: inactive
- Potency [2]: inactive
- Potency [18]: inactive
- outcome [5]: inactive
- Potency [6]: inactive
- outcome [7]: inactive
- outcome [8]: inactive
- Potency [9]: inactive
- outcome [10]: inactive
- outcome [11]: inactive
- outcome [12]: inactive
- outcome [13]: inactive
- outcome [14]: inactive
- outcome [15]: inactive
- Potency [20]: inactive
- Potency [19]: inactive
